The nature of assay [1]: ATG_GLI_CIS: Attagene CIS-FACTORIAL HepG2 Assay for human Zinc Finger Protein GLI1 (AID 2282945). The following applies: HepG2, Attagene cis-factorial reporter mRNA, GLI element; actives raise or lower the signal. The method, boiled down:
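Transiently transfected HepG2 cells report endogenous transcription factor activity via cis-element-driven reporter units. After 24 h compound exposure, reporter mRNA was measured by RT-PCR with capillary electrophoresis; bidirectional fitting against DMSO baseline.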

Assay [2] in a line: ATG_GRE_CIS: Attagene CIS-FACTORIAL HepG2 Assay for human Glucocorticoid Response Elements (GRE) (AID 2282947). The following applies: HepG2 GRE cis-reporter, Attagene multiplex mRNA; actives raise or lower the signal. The method, boiled down:
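Read-out: fluorescent reporter-transcript fragments separated by capillary electrophoresis after RT-PCR. Transiently transfected HepG2 cells carrying cis-element-driven reporter units were dosed for 24 h; gain or loss of signal fitted against DMSO control.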

Assay [3] can be described thus: ATG_ISRE_CIS: Attagene CIS-FACTORIAL HepG2 Assay for human Interferon Regulatory Factor 1 (IRF1) binding to an Interferon-Stimulated Response Element (ISRE) (AID 2282948). The following applies: HepG2 ISRE cis-reporter (Attagene), mRNA transcription readout; actives raise or lower the signal. The method, boiled down: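 Uses HepG2 liver cells transfected with cis-regulated reporters and measures mRNA 24 h post-dosing through RT-PCR, primer-extension labelling and capillary electrophoresis, with DMSO as negative control.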

Assay [4] can be described thus: ATG_M_32_CIS: Attagene CIS-FACTORIAL HepG2 Assay for M32 Transcription Factor (Internal Marker) (AID 2282949).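 Also: background control marker of the multiplexed CIS panel rather than a real target.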 The note with it: HepG2 Attagene cis-factorial M32 reporter, mRNA; actives raise or lower the signal. The method, boiled down:
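Transient MRTU transfection of HepG2; 24 h compound treatment; TriZol RNA, oligo(dT) RT, reporter PCR, 6-FAM primer extension, HpaI cut, CE. Gain/loss of signal vs DMSO.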

Assay [5] is described as follows: ATG_M_06_CIS: Attagene CIS-FACTORIAL HepG2 Assay for M06 Transcription Factor (Internal Marker) (AID 2282950). The following applies: HepG2 Attagene CIS-FACTORIAL M06 internal marker reporter; actives raise or lower the signal. The method in brief:
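Measured 24 h post-dosing in transiently transfected HepG2 cells, this internal-marker endpoint reports reporter mRNA via RT-PCR with fluorescent primer extension and capillary electrophoresis. DMSO served as negative control and baseline for bidirectional fitting.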

Assay [6] concerns the target Hypoxia-inducible factor 1-alpha (Homo sapiens) (UniProt Q16665). Kind of assay: ATG_HIF1a_CIS: Attagene CIS-FACTORIAL HepG2 Assay for human Hypoxia Inducible Factor 1 (HIF1A) (AID 2282951). The following applies: HepG2 Attagene cis-factorial HIF1a reporter transcription; actives raise or lower the signal. The method, boiled down:
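Dosed 24 h, transfected HepG2 cells yielded total RNA whose reporter transcripts were RT-PCR-amplified and sized by capillary electrophoresis using fluorescent labelling; DMSO defined baseline, with gain and loss of signal both fitted.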

Assay [7] has as its target Hepatocyte nuclear factor 6 (Homo sapiens) (UniProt Q9UBC0). Description: ATG_HNF6_CIS: Attagene CIS-FACTORIAL HepG2 Assay for human Hepatocyte Nuclear Factor 6 (HNF6) (AID 2282952). The following applies: HepG2 Attagene cis-factorial HNF6 reporter transcription; actives raise or lower the signal. The method, boiled down:
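Endogenous factor activity read in transiently transfected HepG2 via promoter-regulated reporter transcripts. RNA harvested 24 h post-dosing, reverse-transcribed, PCR-amplified, FAM-labelled, HpaI-digested and resolved by capillary electrophoresis; fitted in both directions against DMSO.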

Assay [8] deals with Heat shock factor protein 1 (Homo sapiens) (UniProt Q00613). Description: ATG_HSE_CIS: Attagene CIS-FACTORIAL HepG2 Assay for human Heat Shock Transcription Factor 1 (HSE) (AID 2282953). The following applies: HepG2 HSE cis-reporter, Attagene RNA transcription; actives raise or lower the signal. The method in brief:
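Reporter mRNA induction in HepG2 is measured 24 h after dosing, using transiently transfected multiplexed cis-regulated reporter units. Signal comes from capillary electrophoresis of labelled RT-PCR products, with DMSO as negative control.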

The nature of assay [9]: ATG_MRE_CIS: Attagene CIS-FACTORIAL HepG2 Assay for human Metal Responsive Element (MRE) (AID 2282954). The note with it: HepG2 MRE cis-reporter transcription, Attagene multiplex; actives raise or lower the signal. The method, boiled down:
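RT-PCR/capillary electrophoresis readout of reporter mRNA, 24 h post-dosing, in HepG2 cells transfected with multiplexed cis-regulated reporter constructs. Gain or loss of signal fitted bidirectionally against DMSO baseline.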

Assay [10] addresses Bile acid receptor (Homo sapiens) (UniProt Q96RI1). Description: ATG_IR1_CIS: Attagene CIS-FACTORIAL HepG2 Assay for human Nuclear Receptor Subfamily 1 Group H Member 4 (NR1H4), IR1 submotif (AID 2282946). The note with it: IR1 reporter transcription, actives raise or lower the signal. The method in brief: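 Fluorescence of capillary-separated, HpaI-digested RT-PCR reporter products gave IR1-element mRNA induction in HepG2 cells 24 h after dosing. Endogenous transcription factors drove the cis-regulated reporters; activity was fitted bidirectionally against DMSO.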

Structures are written as SMILES. Calls of active or inactive are those of the source. The calls were made as follows: active = hit-call score of the fitted dose curve at least 0.9, where 1 is the maximum; inactive = score below 0.9.

Outcome and AC50 data for 32 compounds are collected here from PubChem BioAssay (EPA / NIEHS).

Heat shock factor protein 1 (Homo sapiens), sequence (Q00613 whole entry, looked up): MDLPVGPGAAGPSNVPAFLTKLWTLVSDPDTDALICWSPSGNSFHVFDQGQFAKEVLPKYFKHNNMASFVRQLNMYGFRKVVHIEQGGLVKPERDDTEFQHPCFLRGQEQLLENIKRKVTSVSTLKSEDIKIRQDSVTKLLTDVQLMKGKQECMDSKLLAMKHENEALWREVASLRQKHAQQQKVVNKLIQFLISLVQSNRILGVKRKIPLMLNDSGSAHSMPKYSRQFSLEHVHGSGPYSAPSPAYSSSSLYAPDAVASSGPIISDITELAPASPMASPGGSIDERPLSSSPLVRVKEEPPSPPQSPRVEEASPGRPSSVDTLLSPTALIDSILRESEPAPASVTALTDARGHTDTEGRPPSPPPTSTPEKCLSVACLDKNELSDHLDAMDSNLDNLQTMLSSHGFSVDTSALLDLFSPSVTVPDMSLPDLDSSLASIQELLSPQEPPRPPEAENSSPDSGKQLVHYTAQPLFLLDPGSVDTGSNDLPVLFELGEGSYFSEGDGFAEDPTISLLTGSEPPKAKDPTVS
Hepatocyte nuclear factor 6 (Homo sapiens), sequence (Q9UBC0 whole entry, looked up): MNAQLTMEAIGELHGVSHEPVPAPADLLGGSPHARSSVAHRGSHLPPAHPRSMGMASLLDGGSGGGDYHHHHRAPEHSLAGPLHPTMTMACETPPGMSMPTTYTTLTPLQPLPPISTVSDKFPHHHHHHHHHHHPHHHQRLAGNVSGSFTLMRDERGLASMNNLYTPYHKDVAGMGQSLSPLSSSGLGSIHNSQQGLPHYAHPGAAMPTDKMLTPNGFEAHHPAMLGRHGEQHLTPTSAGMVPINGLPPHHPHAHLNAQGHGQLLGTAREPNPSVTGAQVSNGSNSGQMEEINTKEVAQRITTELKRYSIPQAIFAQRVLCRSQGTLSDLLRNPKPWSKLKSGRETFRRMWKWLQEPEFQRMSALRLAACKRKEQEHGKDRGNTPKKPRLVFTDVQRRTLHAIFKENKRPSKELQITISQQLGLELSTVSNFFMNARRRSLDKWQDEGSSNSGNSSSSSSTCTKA
Hypoxia-inducible factor 1-alpha (Homo sapiens), sequence (Q16665 whole entry, looked up): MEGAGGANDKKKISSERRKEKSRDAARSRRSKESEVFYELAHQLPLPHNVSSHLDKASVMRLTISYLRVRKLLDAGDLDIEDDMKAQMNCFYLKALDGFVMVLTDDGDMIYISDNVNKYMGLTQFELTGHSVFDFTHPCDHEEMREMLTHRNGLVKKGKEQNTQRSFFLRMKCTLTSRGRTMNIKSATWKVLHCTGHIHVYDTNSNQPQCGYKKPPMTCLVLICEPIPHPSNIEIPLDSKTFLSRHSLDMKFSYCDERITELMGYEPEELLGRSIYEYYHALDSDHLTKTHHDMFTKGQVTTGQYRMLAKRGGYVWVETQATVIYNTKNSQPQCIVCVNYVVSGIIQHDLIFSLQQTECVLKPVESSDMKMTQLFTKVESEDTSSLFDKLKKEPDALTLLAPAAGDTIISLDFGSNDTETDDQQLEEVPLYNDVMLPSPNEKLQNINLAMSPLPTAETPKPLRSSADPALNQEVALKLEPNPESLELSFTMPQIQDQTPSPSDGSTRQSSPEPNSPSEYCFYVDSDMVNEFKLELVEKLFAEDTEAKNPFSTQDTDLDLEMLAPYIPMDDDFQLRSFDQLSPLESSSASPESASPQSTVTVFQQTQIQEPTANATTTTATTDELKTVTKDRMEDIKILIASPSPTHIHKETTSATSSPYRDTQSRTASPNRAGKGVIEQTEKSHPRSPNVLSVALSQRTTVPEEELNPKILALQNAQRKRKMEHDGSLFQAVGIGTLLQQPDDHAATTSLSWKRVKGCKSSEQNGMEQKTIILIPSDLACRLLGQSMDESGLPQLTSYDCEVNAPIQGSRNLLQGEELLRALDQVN
Bile acid receptor (Homo sapiens), sequence (Q96RI1 whole entry, looked up): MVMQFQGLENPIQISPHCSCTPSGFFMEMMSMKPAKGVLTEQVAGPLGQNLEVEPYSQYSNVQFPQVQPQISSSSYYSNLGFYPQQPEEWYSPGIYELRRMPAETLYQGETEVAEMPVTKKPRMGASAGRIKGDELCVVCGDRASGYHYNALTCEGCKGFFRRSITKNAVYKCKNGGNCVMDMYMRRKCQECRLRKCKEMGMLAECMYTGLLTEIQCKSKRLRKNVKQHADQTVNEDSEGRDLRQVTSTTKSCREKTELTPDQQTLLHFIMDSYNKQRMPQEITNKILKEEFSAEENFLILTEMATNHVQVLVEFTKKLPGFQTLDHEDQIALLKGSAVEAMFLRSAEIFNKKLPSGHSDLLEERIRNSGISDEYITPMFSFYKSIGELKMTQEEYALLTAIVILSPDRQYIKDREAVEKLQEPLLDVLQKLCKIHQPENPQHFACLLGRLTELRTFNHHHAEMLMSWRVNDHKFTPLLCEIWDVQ

In the case of `CC1=CC(C)C(C=O)CC1` (configuration not stated), the compound was called inactive in assay [1], in assay [2], in assay [3], in [4], in assay [5] and in assay [6]. For the same compound, the call in assay [7], in assay [8] and in assay [9] was inactive.
With `OCCCc1ccccc1`, the compound was called inactive in [1], in [2], in assay [3], in assay [4], in assay [5] and in assay [6]. The call in [7], in assay [8] and in [9] was inactive.
For the compound `CC(C)C(=O)OCCOc1ccccc1`, the call in assay [1], in assay [2], in [3], in assay [4], in [5] and in [6] was inactive. Besides, the result in assay [7], in [8] and in [9] was inactive.
In the case of `C1CCSC1`, the compound was classed as inactive in assay [1], in assay [2], in assay [3], in assay [4], in assay [5] and in assay [6]. Besides, the result in [7], in [8] and in assay [9] was inactive.
For `N#CC1(N)CCCCC1`, the compound was called inactive in assay [1], in assay [2], in assay [3], in assay [4], in assay [5] and in assay [6]. Further, the call in assay [7], in assay [8] and in [9] was inactive.
`CCC(=O)C1CC(C(C)C)CC=C1C` (configuration not stated): the compound was classed as inactive in assay [1], in assay [2], in assay [3], in assay [4], in assay [5] and in [6]. In addition, the compound was classed as inactive in assay [7], in assay [8] and in assay [9].
For the compound `C[Si]1(C)O[Si](C)(C)O[Si](C)(C)O[Si](C)(C)O[Si](C)(C)O1`, the result in assay [1], in assay [2], in assay [3], in [4], in [5] and in [6] was inactive. The compound was classed as inactive in [7], in [8] and in assay [9].
On to `Cc1ccc2c(c1)CCCN2`, for which the compound was classed as inactive in assay [1], in [2], in [3], in assay [4], in [6] and in assay [7]. For the same compound, the compound was classed as inactive in assay [8] and in [9].
As to `CC(C)c1cccc(C(C)C)c1N`, the call in assay [1], in assay [2], in assay [3], in assay [4], in assay [6] and in assay [7] was inactive. Also, the outcome in assay [8] and in assay [9] was inactive.
On to `CCOC(=O)c1ccccc1C`, for which the compound was classed as inactive in assay [1], in assay [2], in assay [3], in assay [4], in assay [6] and in assay [7]. In [8], the call was inactive.
As to `COC(=O)C=Cc1ccccc1`, the outcome in assay [1], in assay [2], in assay [4], in assay [6], in assay [7] and in assay [8] was inactive. Besides, the outcome in assay [9] was inactive.
As for `CCCC(C)C(=O)OCC` (configuration not stated), the result in assay [1], in [2], in assay [4], in assay [5], in assay [6] and in [7] was inactive. The compound was classed as inactive in assay [8] and in assay [9].
Consider `NC(=O)Nc1ccccc1`, for which the result in assay [1], in assay [2], in assay [4], in assay [5], in [6] and in [7] was inactive. Also, the outcome in assay [8] and in assay [9] was inactive.
As for `CC(=O)OC/C=C(/C)CCC=C(C)C`, the result in assay [1], in assay [2], in [4], in assay [5], in assay [6] and in assay [7] was inactive. In addition, the call in assay [8] and in [9] was inactive.
Take `CC(=O)CCC=C(C)C`: the compound was called inactive in assay [1], in [2], in assay [4], in [6], in [7] and in [8]. In addition, the outcome in [9] was inactive.
On to `Nc1ccnc(=O)[nH]1`, for which the compound was classed as inactive in assay [1], in assay [2], in assay [4], in assay [6], in assay [7] and in assay [8]. For the same compound, in [9], the compound was classed as inactive.
`CC1=C(O)C(=O)C(C)O1` (configuration not stated): the compound was classed as inactive in assay [10], in [2], in assay [3], in assay [4], in assay [5] and in assay [6]. Also, the call in assay [7], in assay [8] and in assay [9] was inactive.
On to `CC=C(C)C=CC=C(C)C`, for which the compound was classed as inactive in [1], in [2], in assay [4], in assay [6], in assay [7] and in [8].
Regarding `CC1=CCC2CC1C2(C)C` (configuration not stated), the compound was called inactive in assay [1], in assay [3], in [4], in assay [5], in assay [6] and in assay [7]. Moreover, the result in assay [8] was inactive.
With `CC(C)CCCCCOC(=O)CS`, the compound was called inactive in assay [1], in assay [2], in assay [4], in [5], in assay [6] and in assay [7]. Besides, the result in assay [8] and in assay [9] was inactive.
Take `CC(C)C(=O)OCCc1ccccc1`: the compound was classed as inactive in assay [1], in assay [3], in assay [4], in assay [5], in [6] and in assay [7]. Besides, the outcome in assay [8] and in [9] was inactive.
Regarding `C=C(C)C1CC=C(C)CC1` (configuration not stated), the outcome in [1], in assay [3], in [4], in assay [5], in assay [6] and in assay [7] was inactive. The result in assay [8] and in assay [9] was inactive.
Take `CC(=O)c1ccc(S(=O)(=O)NC(=O)NC2CCCCC2)cc1`: the compound was called inactive in [1], in assay [2], in [4], in assay [5], in [7] and in [8].
Consider `CC(C)c1ccc2ncccc2c1`, for which the call in assay [1], in [3], in assay [4], in assay [5], in assay [6] and in [7] was inactive. Further, the outcome in [8] and in assay [9] was inactive.
In the case of `Cc1c(C(=O)c2c[nH]n(C)c2=O)ccc(S(C)(=O)=O)c1C1=NOCC1`, the compound was classed as inactive in assay [1], in assay [2], in assay [4], in assay [5], in assay [6] and in assay [7]. The call in [8] was inactive.
For the compound `CC1(C)CCC[C@]2(C)[C@H]3CC(=O)O[C@]3(C)CC[C@@H]12`, the call in [1], in [2], in [4], in assay [6], in [7] and in [8] was inactive. Also, the compound was called inactive in assay [9].
As to `CCCCOC(=O)C(C)CC` (configuration not stated), the outcome in [1], in assay [2], in assay [4], in assay [5], in [6] and in [7] was inactive. The call in [8] and in [9] was inactive.
As to `Cc1noc(NS(=O)(=O)c2ccc(N)cc2)c1C`, the call in assay [1], in assay [3], in [4], in assay [5], in [6] and in assay [7] was inactive. Besides, the compound was called inactive in [8] and in [9].
For `c1ccc2sc(SSN3CCOCC3)nc2c1`, the half-maximal activity concentration (AC50) was 79.4 µM (active) in [1], 32.2 µM (active) in assay [6], 69.6 µM (active) in assay [8] and 123 µM (active) in assay [9]. The compound was called inactive in assay [3], in assay [4], in assay [5] and in assay [7].
Regarding `CC(C)CC(=O)OCc1ccccc1`, the compound was called inactive in assay [1], in assay [2], in assay [4], in [6], in assay [7] and in [8]. Moreover, in assay [9], the outcome was inactive.
On to `C[Si](C)(C)N[Si](C)(C)C`, for which the result in assay [1], in assay [2], in assay [4], in [5], in assay [6] and in [7] was inactive. In addition, the compound was called inactive in assay [8] and in assay [9].
`CCCCOCCOCCOC(C)=O`: the outcome in assay [1], in [2], in assay [4], in assay [5], in assay [6] and in assay [7] was inactive. Also, the call in assay [8] and in assay [9] was inactive.
